From PubChem BioAssay
FadD28 binding = inhibitors of Mycobacterium tuberculosis FadD28 bisubstrate binding; 360,000 compounds, 0.22% hits; inhibition, % at 12.5 µM; FadD28 bisubstrate probe binding, fluorescence polarization; AID 588549; in the data active = inhibition above about 8.5%, passing the limit was not always enough
Mtb FBA inh = inhibitors of M. tuberculosis fructose-bisphosphate aldolase. purified M. tuberculosis FBA, fluorescence read-out. inhibition, % at 1 µM. 360,000 compounds, 2.3% hits. P9WQA3. AID 588726
Target sequence (P9WQA3 whole entry, looked up): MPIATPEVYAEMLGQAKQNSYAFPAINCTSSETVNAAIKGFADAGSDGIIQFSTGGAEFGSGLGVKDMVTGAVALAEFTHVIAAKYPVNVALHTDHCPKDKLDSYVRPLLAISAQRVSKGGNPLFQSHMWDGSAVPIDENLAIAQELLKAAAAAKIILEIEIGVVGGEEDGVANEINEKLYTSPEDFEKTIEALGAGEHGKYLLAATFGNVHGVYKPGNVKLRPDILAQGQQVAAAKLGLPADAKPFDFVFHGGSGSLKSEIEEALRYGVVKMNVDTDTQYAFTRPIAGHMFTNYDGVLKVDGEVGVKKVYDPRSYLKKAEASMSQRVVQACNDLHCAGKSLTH
GDH-TPI counter-1 = inhibits GDH-TPI coupling enzymes, artifact for Mtb FBA screen; GDH-TPI coupled enzyme counterscreen, NADH absorbance; inhibition, % at 4.8 µM; 360,000 compounds, 1.2% hits; in the data active = inhibition above about 30%
BioA inh = BioA (M. tuberculosis) enzyme inhibition. purified M. tuberculosis BioA enzyme, plate reader. inhibition, % at 9.99 µM. 360,000 compounds, 0.096% hits. AID 602481; in the data active = inhibition above about 40%
3CLpro inhibitor = SARS-CoV 3CLpro protease inhibition. P0C6X7. recombinant SARS-CoV 3CLpro, quenched FRET peptide cleavage. inhibition, % at 6 µM. 290,000 compounds, 0.14% hits; in the data active = inhibition above about 12%
Mtb FBA inh conf = confirmation of M. tuberculosis fructose-bisphosphate aldolase inhibitors. purified M. tuberculosis FBA, fluorescence read-out. inhibition, % at 1 µM. 5,600 compounds, 78% hits. shares compounds with Mtb FBA inh
GDH-TPI counter-2 = GDH-TPI inhibition counter-screen for FBA inhibitors. shares compounds with Mtb FBA inh. GDH-TPI coupled enzyme counterscreen, fluorescence. inhibition, % at 1 µM. 5,600 compounds, 81% hits; in the data active = inhibition above about 10%
Large screens that a line does not name were inactive (follow-up assays come after a bar, where shown); ! = not confirmed by another sample. Rows were chosen to be rich in hits. Some 3.1% of all compounds tested hit in one or more screens of this group. Rule as the data show it, unless noted: active = inhibition above about 27%; inactive = the rest.

Cc1ccc(S(=O)(=O)N(C)C[C@@H]2OCCCC[C@H](C)Oc3ccc(NC(=O)NC(C)C)cc3C(=O)N([C@@H](C)CO)C[C@H]2C)cc1	none (no result: FadD28 binding, Mtb FBA inh, GDH-TPI counter-1, 3CLpro inhibitor)
N#Cc1c(N2CCCCC2)nc(N)c2c(N)nc3c(c12)CC(c1ccccc1)O3 (stereo not given)	Mtb FBA inh 30 | Mtb FBA inh conf 122 | GDH-TPI counter-2 102
O=C(NCc1ccncc1)/C(=C\c1ccc(F)cc1)NC(=O)c1ccccc1	Mtb FBA inh 44.8 | Mtb FBA inh conf 185.1 | GDH-TPI counter-2 151.2
COc1c(Cl)cccc1-c1cn2ccccc2n1	Mtb FBA inh 68.1 (no result: BioA inh) | Mtb FBA inh conf inactive | GDH-TPI counter-2 inactive
CO[C@@H]1CN(C)C(=O)c2cc(NC(=O)NC(C)C)ccc2OC[C@@H](C)N(Cc2ccc(-c3ccccn3)cc2)C[C@@H]1C	none (no result: FadD28 binding, Mtb FBA inh, GDH-TPI counter-1, 3CLpro inhibitor)
COc1ccc2c(CC(=O)N[C@@H](Cc3c[nH]c4ccccc34)C(=O)O)cc(=O)oc2c1	none
O=C(COc1ccc2c3c(c(=O)oc2c1)CCCC3)N1CCN(c2ccc(F)cc2)CC1	none
C/C=C/c1ccc2c(c1)O[C@@H](CN(C)C(=O)C1CCOCC1)[C@H](C)CN([C@@H](C)CO)S2(=O)=O	none (no result: FadD28 binding, Mtb FBA inh, GDH-TPI counter-1, 3CLpro inhibitor)
CC1=C(C#N)C(/C=N/OCc2ccc(Cl)cc2)CC(=O)N1 (stereo not given)	Mtb FBA inh 35 (no result: BioA inh) | Mtb FBA inh conf inactive | GDH-TPI counter-2 17
Cn1ccc2c(-c3ccc4c(c3)OCCO4)cc3c(c21)C1CCC3C1 (stereo not given)	none (no result: GDH-TPI counter-1, 3CLpro inhibitor)
COc1ccccc1COC(=O)N/C=C/c1ccco1	Mtb FBA inh 43 (no result: BioA inh) | Mtb FBA inh conf 163 | GDH-TPI counter-2 121
CC1=CC(c2ccc(Cl)cc2)n2nc(NS(=O)(=O)c3ccc(C)cc3)nc2N1 (stereo not given)	Mtb FBA inh 80 | Mtb FBA inh conf 68 | GDH-TPI counter-2 63
C[C@@H]1CN([C@H](C)CO)C(=O)c2cccc(NS(=O)(=O)c3ccccc3)c2O[C@@H]1CN(C)C(=O)NC1CCCCC1	none (no result: FadD28 binding, Mtb FBA inh, GDH-TPI counter-1, 3CLpro inhibitor)
CCCCCn1c(N)c(C(=O)NCCN2CCOCC2)c2nc3ccccc3nc21	Mtb FBA inh 65 | Mtb FBA inh conf active | GDH-TPI counter-2 active
COc1ccc(NC(=O)N(C)C[C@@H]2Oc3c(NS(=O)(=O)c4cn(C)cn4)cccc3C(=O)N([C@@H](C)CO)C[C@H]2C)cc1	none (no result: FadD28 binding, Mtb FBA inh, GDH-TPI counter-1, 3CLpro inhibitor)
CCCc1cc(=O)oc2c(C)c(OCC(=O)NCCN3CCOCC3)ccc12	none
CN(Cc1ccccc1)c1oc(-c2ccco2)nc1C#N	Mtb FBA inh 67 | Mtb FBA inh conf 41 | GDH-TPI counter-2 37
COC(=O)C[C@@H]1C[C@@H]2c3cc(NS(=O)(=O)c4ccccc4)ccc3O[C@@H]2[C@H](CO)O1	none (no result: FadD28 binding, Mtb FBA inh, GDH-TPI counter-1, 3CLpro inhibitor)
Cc1nnc(NC(=O)c2sc3nc(-c4cccs4)cc(C(F)(F)F)c3c2N)s1	FadD28 binding 9.4, Mtb FBA inh 33, GDH-TPI counter-1 43 | Mtb FBA inh conf inactive | GDH-TPI counter-2 inactive
CC1=CC(C)[C@H](/C=N/n2c(=O)[nH]c3c([nH]c4ccc(C)cc43)c2=O)C(C)C1 (stereo not given in full)	Mtb FBA inh 53 (no result: BioA inh) | Mtb FBA inh conf inactive | GDH-TPI counter-2 inactive
Cc1ccc(NC(=O)/C(=C/C=C/c2ccccc2)NC(=O)c2ccccc2)cc1	none (no result: BioA inh)
CC1=C(C#N)C(C)C2=C(CC(C)(C)CC2=O)N1 (stereo not given)	Mtb FBA inh 57 | Mtb FBA inh conf 71 | GDH-TPI counter-2 65
COc1ccc(/C=N/Nc2nonc2N)cc1OC	none
Oc1ccc(C2CNCCc3c2cc(O)c(O)c3Cl)cc1 (stereo not given)	Mtb FBA inh 40.3! (no result: 3CLpro inhibitor) | Mtb FBA inh conf inactive | GDH-TPI counter-2 inactive
O=C(COc1ccc2c3c(c(=O)oc2c1)CCC3)NC(Cc1ccc(Cl)cc1)C(=O)O (stereo not given)	none
CN1C(=O)c2cc(NC(=O)C3CC3)ccc2OC[C@@H]2O[C@@H](CC(=O)NCc3cccc(F)c3)CC[C@@H]21	none (no result: FadD28 binding, Mtb FBA inh, GDH-TPI counter-1, 3CLpro inhibitor)
COc1ccc(-c2cc(C(=O)OCC(=O)Nc3cc(C)on3)c3ccccc3n2)cc1OC	none (no result: BioA inh)
CC(=O)Nc1ccc(-c2cc(C(=O)O)c3ccc(C)cc3n2)cc1	Mtb FBA inh 47 (no result: BioA inh) | Mtb FBA inh conf inactive | GDH-TPI counter-2 inactive
O=C(c1cnccn1)N(c1ccccc1)C1(C(=O)NC2CCCCC2)CCCCC1	Mtb FBA inh 30 | Mtb FBA inh conf 29 | GDH-TPI counter-2 18
O=C(CN1C(=O)NC2(CCCCCCC2)C1=O)N1CCN(C(=O)c2ccco2)CC1	Mtb FBA inh 42 | Mtb FBA inh conf active | GDH-TPI counter-2 161
